# GPR151 ag – activators of human GPR151 | 650,000 compounds, 1% hits | activation, % at 11.2 µM | Q8TDV0 | AID 1508602 | PathHunter beta-arrestin GPR151 cells, luminescence; in the data active = activation above about 4.9%;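 also: 0% = median of compound wells and 100% = cells with positive control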
# TEAD-YAP inh – TEAD-YAP interaction inhibition; HEK-TIYL cells, TEAD-Gal4/YAP UAS-luciferase luminescence; inhibition, % at 9.12 µM; 640,000 compounds, 1.4% hits; in the data active = inhibition above about 32%;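 also: 0% = median of test compound wells and 100% = reference inhibitor wells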
# MITF inh – inhibitors of human MITF | inhibition, % at 2.6 µM | 650,000 compounds, 0.91% hits | AlphaScreen MITF homodimerization, bead proximity signal | O75030; in the data active = inhibition above about 50%;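 also: 0% = vehicle wells with protein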
# Target sequence (O75030 whole entry, looked up): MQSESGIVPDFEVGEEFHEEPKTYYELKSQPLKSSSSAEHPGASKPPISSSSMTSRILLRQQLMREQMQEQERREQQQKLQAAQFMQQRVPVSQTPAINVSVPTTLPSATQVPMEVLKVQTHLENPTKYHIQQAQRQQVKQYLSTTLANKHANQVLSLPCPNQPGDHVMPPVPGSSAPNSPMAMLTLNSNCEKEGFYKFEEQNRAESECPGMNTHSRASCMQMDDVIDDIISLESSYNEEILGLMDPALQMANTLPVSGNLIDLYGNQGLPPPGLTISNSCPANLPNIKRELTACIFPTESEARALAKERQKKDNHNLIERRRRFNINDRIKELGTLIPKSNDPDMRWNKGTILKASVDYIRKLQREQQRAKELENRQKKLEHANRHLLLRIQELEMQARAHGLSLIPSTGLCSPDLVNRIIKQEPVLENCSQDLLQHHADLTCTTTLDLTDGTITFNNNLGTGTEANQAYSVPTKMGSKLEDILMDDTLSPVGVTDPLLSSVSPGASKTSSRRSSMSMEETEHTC
# FBW7 act – human FBW7 E3 ligase activation, primary screen. AlphaScreen FBW7–phospho-cyclin E peptide binding, activator screen. normalized activity (activation), % at 26.1 µM. AID 1259310. Q969H0. 650,000 compounds, 0.13% hits; in the data active = normalized activity above about 1.9%;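 also: purified mutant Fbw7 with reduced substrate affinity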
# GPR151 confirm – human GPR151 activation, confirmation screen. shares compounds with GPR151 ag. GPR151 PathHunter beta-arrestin cells, luminescence, 90 min; % of EA-reagent control over plate median. activation, % at 11.2 µM. 6,700 tested, under 10 active;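 active = mean percent activation across replicates above the confirmation screen cutoff of 4.91%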
# GPR119 ag – GPR119 activation, counter-screen for GPR151 activators. GPR119 PathHunter beta-arrestin cells, luminescence, 90 min; 0 = compound-well median, 100 = enzyme-acceptor control. activation, % at 11.2 µM. 6,700 compounds, 0.3% hits. AID 1508611. shares compounds with GPR151 ag;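 active = mean percent activation in the counterscreen above 29.09%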;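 also: counterscreen on off-target GPR119 to flag nonselective hits from the GPR151 activator screen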
# * = called active by the depositor; · = no result shown. An excerpt weighted towards active compounds, which were near 3.5% of everything screened.
SMILES,GPR151 ag,TEAD-YAP inh,MITF inh,FBW7 act,GPR151 confirm,GPR119 ag
CCC(C)(C)NC(=O)c1ccc(Cl)c(S(=O)(=O)N2CCCC2)c1,-1.2,-2.2,24.8,0.6,·,·
CCOc1cc(C=C2C(=O)NC(=O)NC2=O)ccc1OC,-1.5,14.2,12.0,0.1,·,·
CCOC(=O)c1cc(C(=O)NNC(=O)/C=C/C(=O)O)c(C)nc1C,5.3*,-2.3,5.6,-0.1,0.5,-5.2
CCOC(=O)c1[nH]c(=O)[nH]c1CSc1nc2ccccc2[nH]1,10.6*,-0.9,-15.4,0.0,0.8,5.6
COc1cccc(/C=N/NC(=O)/C(=C\c2cccs2)NC(=O)c2ccccc2)c1O,6.2*,15.5,-66.0,-0.2,-0.3,-12.3
Cc1nc2ncnn2c(N2CCC(C(=O)Nc3ccc(F)cc3)CC2)c1C,5.4*,8.4,-11.3,-0.3,0.2,8.6
C=CCNS(=O)(=O)c1cc(C(=O)Nc2cc(Cl)cc(Cl)c2)ccc1F,-1.6,-16.2,-9.2,-0.1,·,·
CCC(C)c1ccc(NC(=O)N2CCOCC2)cc1 (stereo not given),5.4*,-56.6,11.8,0.3,-0.6,-8.1
COc1ccc(Cn2c(SCC(=O)Nc3cccc(OC)c3)nc3ccsc3c2=O)cc1,-0.1,2.6,-5.0,-0.1,·,·
O=C1NC(=S)NC(=O)C1=Cc1cc(Cl)ccc1OCc1ccc([N+](=O)[O-])cc1,1.2,-30.8,-9.9,0.0,·,·
CC(C(=O)Nc1cccc([N+](=O)[O-])c1)N1C(=O)C2C3C=CC(C4CC34)C2C1=O (stereo not given),8.6*,-1.3,8.7,0.1,-0.3,-9.3
CCOCCOC(=O)c1[nH]c2c(c1C)C(=O)CC(c1ccc(OCC)cc1)C2 (stereo not given),0.0,5.7,3.6,0.4,·,·
CCCCCOC(=O)C1=C(C)N(C)C(=O)NC1c1ccccc1Cl (stereo not given),5.0*,1.5,-3.2,-0.1,0.9,11.8
CCOc1ccc(/C=N/NC(=O)c2ccccc2C)cc1,-0.7,-21.4,15.2,0.1,·,·
COc1ccc(OC)c(NC(=O)c2nn(-c3ccc(OC)cc3OC)c(=O)c3ccccc23)c1,8.7*,10.2,14.2,0.0,-0.7,-1.4
CCCC(CCC)C(=O)Nc1ccncc1,8.7*,-3.2,11.0,1.1,1.0,5.2
N#C/C(=C/c1ccc(N2CCOCC2)c([N+](=O)[O-])c1)c1nc2ccccc2[nH]1,5.2*,-18.9,-25.3,-0.1,-1.6,-6.1
COC(=O)c1ccc(OCC2c3cc(OC)c(OC)cc3CCN2C(=O)c2cccc(OC)c2OC)cc1 (stereo not given),5.3*,-12.8,-0.1,0.1,0.8,1.1
CCC(Sc1nnc2c3cc(Br)ccc3n(C)c2n1)C(=O)Nc1ccc(S(N)(=O)=O)cc1 (stereo not given),8.5*,-9.8,3.0,0.4,0.0,9.5
O=C1NC(=O)C(=Cc2cccc(OS(=O)(=O)c3ccc(Cl)cc3)c2)C(=O)N1,2.2,-21.0,-8.7,-0.7,·,·
CCOP(=O)(CN(CCc1ccccc1)C(=S)Nc1ccc(C)c(C)c1)OCC,0.4,4.3,7.8,0.6,·,·
Cc1ccc(/C(N)=N/OC(=O)COc2ccc(Br)cc2)cc1,8.5*,-3.8,1.1,0.0,-0.1,6.6
CN1CCN(C(c2ccc(N(C)C)cc2)c2nnnn2Cc2ccccc2)CC1 (stereo not given),0.0,-3.3,13.3,0.0,·,·
O=C(Nc1ccc2nn(-c3ccccc3)nc2c1)C(F)(F)F,-0.4,-15.7,-17.0,0.0,·,·
Cn1nc(-c2ccnc(Nc3ccc(N4CCOCC4)cc3)c2)cc1NC(=O)Cc1ccccc1,3.1,19.1,-6.7,-0.2,·,·
SMILES,GPR151 ag,TEAD-YAP inh,MITF inh,FBW7 act,GPR151 confirm,GPR119 ag
O=C(NCCc1c[nH]c2ccccc12)C(c1ccccc1)N1Cc2ccccc2C1=O (stereo not given),5.2*,0.2,10.4,0.0,-0.5,-8.2
CCOc1ccc(N2CC(C(=O)OC)CC2=O)cc1 (stereo not given),6.4*,8.7,2.5,0.0,0.1,-1.1
CC(C)(C)C1CCc2c(sc(NC(=O)c3ccco3)c2C(=O)NCCc2ccccc2)C1 (stereo not given),-0.7,-5.8,-16.6,0.0,·,·
COCCNC(=O)CCNS(=O)(=O)c1cc(Br)cnc1N,-0.3,1.3,-6.1,0.1,·,·
CCc1ccccc1NC(=S)N(Cc1cccc(Br)c1)CC1CCC(C(=O)O)CC1 (stereo not given),7.9*,11.3,2.5,-0.1,0.4,8.3
CCCC(=O)NC(c1ccc(OC)c(OC)c1)c1cc([N+](=O)[O-])c2cccnc2c1O (stereo not given),0.4,16.6,45.2,-0.2,·,·
CC1=C(C(=O)N2CCOCC2)C(c2sccc2C)NC(=S)N1 (stereo not given),-0.7,-4.3,-14.6,0.0,·,·
CCSCCOC(=O)C1=C(C)NC2=C(C(=O)CC(C)(C)C2)C1c1ccc(O)c(OC)c1 (stereo not given),0.2,-12.3,-1.2,-0.2,·,·
CCOC(=O)/C=C/[C@H](CC(C)C)NC(=O)[C@H](CO)NC(=O)[C@@H](NC(=O)c1cccc(O)c1C)C(C)C,-2.9,·,0.2,·,·,·
COC(=O)c1ccc(CN2CCC(c3nc4ccccc4[nH]3)CC2)cc1,-0.9,4.3,23.1,1.2,·,·
N#Cc1c(/N=C\c2ccc(O)cc2O)sc2c1CCCC2,1.2,17.4,18.5,0.1,·,·
CCOc1cccc2c1OC1(C)C(C(=O)N(C)C)C2NC(=S)N1c1ccc(Br)cc1 (stereo not given),-0.5,5.1,3.9,-0.1,·,·
CC(C)(C)CN1CCNC(=O)C1CC(=O)NC1CCCCCCC1 (stereo not given),11.3*,-13.4,10.6,0.1,-0.8,-3.8
Cc1cccc2cc(-c3nc4ccccc4[nH]3)c(=O)oc12,0.2,-42.9,12.1,0.2,·,·
O=C(CCc1ccccc1)Nc1nnc(-c2ccc(F)cc2)o1,5.7*,-5.6,-5.6,-0.1,0.6,7.1
O=c1nc(/C=C/c2ccc(Cl)cc2)oc2ccccc12,0.3,-13.3,8.7,-0.7,·,·
COc1ccc(-c2nc(-c3ccncc3)no2)cc1,-0.4,-42.6,2.1,-0.1,·,·
CCOC(=O)c1c(NC(=S)Nc2cccnc2)sc(C)c1C,5.3*,6.5,7.1,0.0,0.1,0.9
COC(=O)c1ccccc1NC(=O)Nc1nnc(N2CC(C)CC(C)C2)s1 (stereo not given),6.6*,3.2,10.6,0.2,-0.5,-6.9
CC1(C(=O)NNC(=S)NCc2ccco2)CC1(Cl)Cl (stereo not given),5.3*,2.5,10.6,0.1,0.5,5.3
CC1=CC(C)(C)N(C(=O)CSc2nnc(C)s2)c2cc(C)c(C)cc21,2.0,-5.5,-2.0,-0.1,·,·
COc1cc(Nc2nc(C)cc(NC3CC3)n2)cc(OC)c1OC,5.9*,11.0,3.2,-0.1,0.6,0.9
Cc1ccc(CCNC(=O)NCc2noc3ccccc23)cc1,-1.3,-12.4,0.3,-0.1,·,·
Cc1ccc(N2C(=O)c3ccc(C(=O)N4CCCCC4C)cc3C2=O)cc1 (stereo not given),5.0*,3.2,14.8,0.1,-0.1,10.8
